About 3,700 (1%) of roughly 370,000 compounds were called active. The sample holds actives, similar compounds and a random draw of the others, so the mix is not that of the screen.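 How the source made its calls: active means activation above the mean over all tested compounds plus 3 SD (cut at about 0.9% in these data); inactive means the rest.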

This assay deals with Nuclear hormone receptor DAF-12 (Strongyloides stercoralis). In words: S. stercoralis DAF-12 nuclear receptor activators, primary screen, cell-based, luminescence, HEK293, GRIP1 co-expression, lit1-tk-luc (AID 652126).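 Further: 0% = DMSO-only wells and 100% = 3 µM delta7-dafachronic acid wells.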 To be noted: HEK293 ssDAF-12/GRIP1 lit1-tk-luc reporter, at 6.8 µM, stronger effect = higher value, % of 3 µM dafachronic acid response.
For `CCSC1=C(C#N)C(=O)n2c1cc1c2CCCC1`, the activation was -0.32% (inactive).

Regarding `FC(F)(F)c1cccc(NC(=S)OC2CCC23CCC(c2ccccc2)CC3)c1` (stereo unspecified), the activation was -0.81% (inactive).

As to `c1ccc(C2=Nc3cccc4cccc(c34)N2)cc1`, the activation is 1.19% (active).

On to `COCCNc1nc(N)c([N+](=O)[O-])c(NCCO)n1`, for which the activation is -1.31% (inactive).

As to `COC(=O)[C@]12C[C@H](CC(=O)N3CCOCC3)C(=O)N(Cc3ccc(Cl)cc3Cl)C1=C[C@H](C(C)C)O[C@@H]2C1CC1`, the activation was -0.42% (inactive).

On to `O=C(C1CCN(C2CCN(Cc3cccc4c3OCO4)CC2)CC1)N1CCOCC1`, for which the activation is -0.29% (inactive).

For `COc1cccc(CSc2nnc(-c3cccnc3)n2Cc2ccccc2)c1`, the activation was -1.73% (inactive).

With `Cc1cc(NC(=O)c2ccco2)c(=O)n(Cc2c(F)cccc2Cl)c1`, the activation is -1.23% (inactive).

As for `COc1ccc(CN2C/C(=C/c3ccccc3)N3C(=O)C[C@@H](c4ccccc4)N=C23)c(OC)c1`, the activation was -1.31% (inactive).

As to `O=C(CSc1nnc(COc2ccccc2)n1Cc1ccco1)c1ccc2ccccc2c1`, the activation is -1.35% (inactive).

`O=c1onc(-c2c(F)cccc2F)n1-c1ccccc1Cl`: the activation is 1.01% (active).

In the case of `O=C(CN1CCCc2ccccc21)NCc1ccc(F)cc1`, the activation was 1.32% (active).

Regarding `COc1ccc(C2=Nc3cc(C)ccc3OC2)cc1`, the activation was 1.43% (active).

As to `Cc1cccc(-n2cnc(C(=O)NNC(=S)Nc3ccccc3)c2)n1`, the activation was -1.77% (inactive).

As for `Cc1ccc(OCc2nnc(SC/C=C/c3ccccc3)n2Cc2ccco2)cc1`, the activation was -1.7% (inactive).

Take `CN1C(=O)/C(=N/OC(=O)c2ccccc2Br)c2ccccc21`: the activation is -1% (inactive).

As to `CCOC(=O)[C@]12CCCC=C1N(CCCOC)C(=O)[C@@H]2CC(=O)N1CCOCC1`, the activation is -1.03% (inactive).

Consider `Cn1c(=O)c(C(=O)Nc2ncccn2)c(O)c2ccccc21`, for which the activation was 2.21% (active).

Regarding `CCCn1cc(SCC(N)=O)c2ccccc21`, the activation was -0.92% (inactive).

Take `N/C(=N\OC(=O)Nc1ccccc1)c1ccno1`: the activation is 5.22% (active).

For the compound `CC(C)CNS(=O)(=O)CC1NCCc2ccccc21` (stereo unspecified), the activation is -0.28% (inactive).

For the compound `O=C(CSc1nnc(-c2c[nH]c3ccccc23)o1)c1ccccc1`, the activation is -0.81% (inactive).

Take `Cc1ccccc1CN1CCCCC(NC(=O)Nc2ccccc2F)C1=O` (stereo unspecified): the activation is -1.37% (inactive).

As for `COc1ccc([C@H]2OC(=O)C[C@H]2C(=O)N2CCN(c3ccccc3F)CC2)cc1OC`, the activation was -0.67% (inactive).

`CCOc1ccc(N2CC(C(=O)N/N=C/c3sccc3C)CC2=O)cc1` (stereo unspecified): the activation is -1.57% (inactive).

In the case of `O=C1NC(Nc2nc3ccccc3s2)(C(F)(F)F)C(=O)N1C1CCCCC1` (stereo unspecified), the activation is -1.03% (inactive).

Consider `CN1C(=O)c2cc(NS(C)(=O)=O)ccc2OC[C@@H]2O[C@@H](CC(=O)NCc3ccc(-c4ccccc4)cc3)CC[C@H]21`, for which the activation is -1.43% (inactive).

Turning to `Cc1ccccc1C(=O)Nc1ccccc1Sc1ccccc1`, the activation was -1.24% (inactive).

Regarding `O=C(CN1CCc2ccccc2C1)Nc1cccc(S(=O)(=O)N2CCOCC2)c1`, the activation was -0.91% (inactive).

With `CCN(CC)c1nc(-c2ccccc2)cc(C(F)(F)F)c1C#N`, the activation is -0.98% (inactive).

Regarding `O=C(NC1CCCCN(Cc2ccc(Cl)cc2)C1=O)c1ccc(Br)cc1` (stereo unspecified), the activation is -1.36% (inactive).

`O=C(Nc1ccccc1[N+](=O)[O-])C1C(c2ccccc2)=C1c1ccccc1`: the activation was -1.13% (inactive).

Regarding `COc1cccc(N(CC(=O)NCCSc2ccccn2)S(C)(=O)=O)c1`, the activation was -1.16% (inactive).

Consider `Cc1ccc(C2=Nc3c(ccc4ccccc34)C(c3ccncc3)=NN2)cc1`, for which the activation is 1.33% (active).

With `Cc1ccc(NC(=O)Cc2nc(COC(=O)C(C)NS(=O)(=O)c3ccc(C)cc3)cs2)cc1` (stereo unspecified), the activation was 0.98% (active).

On to `c1ccc(-c2c[nH]c(-c3ccccc3)c2)cc1`, for which the activation is 0.36% (inactive).

On to `Cc1ccc(NC(=O)Nc2cc(C)nn2-c2ccccc2)cc1`, for which the activation was -0.89% (inactive).

For `CC(C)CNC(=O)OCc1cn(Cc2ccc(F)cc2)nn1`, the activation is -0.96% (inactive).

On to `CCOC(=O)c1c(NC(=O)C2(C)Cc3ccccc3C(=O)O2)sc2c1CCCC2` (stereo unspecified), for which the activation was -1.31% (inactive).

For the compound `CN1C[C@]2(C=C3CCCCC3n3c(=O)n(-c4ccccc4)c(=O)n32)N=C1NC(=O)c1ccccc1` (stereo partly specified), the activation was 0.04% (inactive).

Turning to `COC(=O)[C@H](C(C)C)N(CCc1cn(Cc2ccccc2)nn1)S(=O)(=O)c1ccc(F)cc1Br`, the activation was -1.33% (inactive).

Consider `COC(=O)C1CCN(C(=O)c2cc(=O)[nH]c3ccccc23)CC1`, for which the activation was 1.33% (active).

As for `Cc1ccc(NC(=O)CSc2nnc(COc3ccccc3C)o2)cc1`, the activation is -1.56% (inactive).

As to `CC(=O)OC12CCCN(C1)/C(=C/c1ccncc1)C2` (stereo unspecified), the activation is -1.9% (inactive).

As for `CC(C)c1ccc(C=NNc2ccc([N+](=O)[O-])cn2)cc1`, the activation was 1.01% (active).

Regarding `COc1cccc(NC(=O)c2cc(S(=O)(=O)N3CCc4ccccc43)cn2C)c1`, the activation was -1.71% (inactive).

Turning to `COc1ccc2c(C(=O)c3ccc(C)cc3)n(CCC(N)=O)[n+]([O-])c2c1`, the activation was 0.92% (active).

For the compound `C=CCn1c(SCC(=O)NCC2CCCO2)nc2sc(C)c(C)c2c1=O` (stereo unspecified), the activation is 2.74% (active).

`O=C(NCCc1c[nH]c2ccccc12)OCc1cn(-c2c(F)cccc2F)nn1`: the activation was -1.14% (inactive).

`NC(=O)c1c(Nc2nc3c(F)cccc3s2)sc2c1CCCC2`: the activation was 1.29% (active).

In the case of `Cc1cc(=O)[nH]c(SCC(=O)Nc2ccc(F)cc2F)n1`, the activation is -1.31% (inactive).

On to `O=C(CNS(=O)(=O)c1ccccc1F)N1CCN(c2ccccn2)CC1`, for which the activation is -1.72% (inactive).

For the compound `Fc1ccc2cnc(-c3ccccc3)cc2c1`, the activation was 0.89% (inactive).

Take `CC(CCN1CCC(C(O)(c2ccccc2)c2ccccc2)CC1)Oc1ccc(C(F)(F)F)cc1` (stereo unspecified): the activation is -0.69% (inactive).

As to `COc1cc2ccccc2cc1C(=O)Nc1ccccc1C`, the activation is 1.32% (active).

Take `O=S1(=O)c2c(NCc3ccco3)cccc2Oc2ccccc2CN1Cc1cn(Cc2cccc(C(F)(F)F)c2)nn1`: the activation is -1.24% (inactive).

For the compound `CCOC(=O)[C@@]12CCC3=C1N(CCC3)C(=O)[C@H](CC(=O)N1CCN(C(=O)c3ccco3)CC1)C2`, the activation was -0.8% (inactive).

As to `O=S1(=O)c2ccc(Br)cc2OC[C@@H](Cc2ccccc2)N1Cc1cn(Cc2ccco2)nn1`, the activation is -1.35% (inactive).

Consider `Cc1ccc(C)c(-n2c(SCC(=O)O)nc3sc4c(c3c2=O)CCCC4)c1`, for which the activation is -1.01% (inactive).

With `O=C(c1cccc(C(F)(F)F)c1)N1CC[C@H]2[C@H](CCCN2Cc2cc(F)cc(F)c2)C1`, the activation was -1.1% (inactive).

For the compound `CCOC(=O)c1ccn(S(=O)(=O)c2ccc(C)cc2)c1-c1ccccc1`, the activation was -1.27% (inactive).

As to `COc1ccc(Cn2cc(COC(=O)N(C)Cc3ccccc3)nn2)cc1`, the activation was -1.12% (inactive).

Take `COc1ccc(C(=O)Nc2ccnn2C2CCN(Cc3ccncc3)CC2)cc1`: the activation is -0.78% (inactive).

On to `COC(=O)[C@]12C[C@H](CC(=O)NCc3ccccc3)C(=O)N(CCc3ccc(OC)c(OC)c3)C1=C[C@H](C(C)(C)C)O[C@@H]2C`, for which the activation is -1.28% (inactive).

For the compound `COC(=O)[C@]12C[C@H](CC(=O)NCc3ccccc3)C(=O)N(Cc3ccccc3)C1=C[C@H](COCc1ccccc1)O[C@@H]2C`, the activation is -1.73% (inactive).

As to `CCN(CCCNC(=O)C1CCN(S(=O)(=O)c2cnc[nH]2)CC1)c1ccccc1`, the activation was -1.52% (inactive).

Consider `COC(=O)c1ccc(-n2cnc3ccccc32)nc1`, for which the activation is -0.78% (inactive).

Turning to `CN(C)CC(=O)N[C@@H]1C[C@@H]2O[C@H](CO)CC[C@@H]2O[C@@H]1CCc1ccc(C#Cc2ccccc2)cc1`, the activation was -1.63% (inactive).

Turning to `COc1ccc(-n2c(COc3ccccc3)nnc2SCC(=O)Nc2ccc3c(c2)OCO3)cc1`, the activation was -1.47% (inactive).

As for `O=C(c1cnn(-c2ccc(Cl)cc2)c1)c1ccccc1O`, the activation is 1.24% (active).

For the compound `Cc1cc(NS(=O)(=O)c2ccc(NC(=O)CSc3nnc(-c4ccc(C(C)(C)C)cc4)n3Cc3ccco3)cc2)nc(C)n1`, the activation was -1.29% (inactive).

In the case of `O=S(=O)(c1ccc(OCC(O)CN2CCN(c3ccccc3Cl)CC2)cc1)N1CCOCC1` (stereo unspecified), the activation was -1.31% (inactive).

Consider `Cc1ccc(NC(=O)c2cc(C)nn2-c2ccccc2)c(C)c1`, for which the activation is -1.78% (inactive).

As to `COC(=O)C1CN(Cc2cn(Cc3ccc(F)cc3)nn2)CCS(=O)(=O)N1Cc1ccc(Cl)cc1` (stereo unspecified), the activation is -2.03% (inactive).

`Cc1cc(Br)cn2c(Cc3ccccc3C(F)(F)F)c(C3CCCCC3)nc12`: the activation is -0.29% (inactive).

Regarding `Cc1ccc(C(=O)N(Cc2ccccn2)CC2CCCO2)cc1` (stereo unspecified), the activation was -0.96% (inactive).

In the case of `CCS(=O)(=O)c1cc([N+](=O)[O-])c(Sc2ccccc2N)s1`, the activation was 0.94% (active).

With `COc1ccc2c(c1)c(C(=O)N/N=C/c1cccs1)c(C)n2C`, the activation is 1.69% (active).

For the compound `O=C(Nc1cc(Cl)cc(Cl)c1)OCCN1CCCC12CCC(c1ccccc1)CC2` (stereo unspecified), the activation is -1.99% (inactive).

As to `COC(=O)[C@]12C[C@H](CC(=O)NCc3cccc4ccccc34)C(=O)N(CCc3ccc(OC)c(OC)c3)C1=C[C@H](C1CCCC1)O[C@@H]2C`, the activation was -0.95% (inactive).

For the compound `O=C(COc1ccc(-c2ccccc2)cc1)NN=C1CCCC1`, the activation was -1.61% (inactive).

Take `COc1ccc(CN(CCN2CCOCC2)C(=O)c2ccc(C)cc2)cc1OC`: the activation was -0.08% (inactive).

In the case of `Cc1cc(C(=O)NN=C/C=C/c2ccco2)n[nH]1`, the activation was -0.85% (inactive).

Take `Cc1ccc(C2=CCN(C)C(=O)N2c2ccc(Cl)cc2)cc1`: the activation was -0.59% (inactive).

Take `O=C(CCCCCN1C(=O)C2C3C=CC(C3)C2C1=O)Nc1ccccc1` (stereo unspecified): the activation is -1.12% (inactive).

Consider `COC(=O)[C@]12C[C@H](CC(=O)NCc3ccccc3)C(=O)N(CCC3=CCCCC3)C1=C[C@H](C(C)C)O[C@@H]2C1CC1`, for which the activation was -1.77% (inactive).

Regarding `COC(=O)C[C@@H]1CC[C@H]2[C@@H](COc3ccc(NS(=O)(=O)CC(F)(F)F)cc3C(=O)N2C)O1`, the activation was -1.22% (inactive).

Take `FC(F)(F)c1ccc2c3n(nc2c1)CCN=C3c1ccc(Cl)cc1`: the activation is 1.01% (active).

With `O=C1Nc2ccccc2C1=NN=Cc1ccco1`, the activation is 0.04% (inactive).

Consider `O=C(OC12CCCN(C1)/C(=C/c1cccnc1)C2)C1CCCC1` (stereo unspecified), for which the activation was -1.43% (inactive).

`Nn1c(SCC(=O)Nc2nccs2)nnc1-c1ccco1`: the activation was 0.9% (active).

The values above are taken from PubChem BioAssay AID652126 (The Scripps Research Institute Molecular Screening Center, 2013).
